Experimental findings from PubChem BioAssay AID602399 (Sanford-Burnham Center for Chemical Genomics, 2012) are described below.

Out of some 360,000 compounds screened, about 2,800 (0.78%) were called active. For the sample, actives were picked, then their nearest neighbours and some compounds at random. Unmarked numbers belong to inactive results. No stated cut-off is given here; in the data, active means inhibition above about 26%; inactive means the rest.

The subject of the experiment is Nicotinate-nucleotide adenylyltransferase NadD (Staphylococcus aureus N315). Description: S. aureus NadD enzyme activity blockers – biochemical, colorimetric, uHTS, primary screen (AID 602399). The note with it: purified NadD enzyme, colorimetric absorbance read-out; at 20 µM; active compounds read high.
Broadly, the inhibition is the relative decrease from the control value, in per cent. In the case of `O=C(CSc1ccccc1)Nc1cc(Cl)ccc1Oc1ccccc1`, the inhibition was 6.26%.

As for `Cc1ccccc1NC(=O)c1ccc(COc2ccc3c(C)cc(=O)oc3c2)cc1`, the inhibition was 1.94%.

For `N#CC1=C(N)Oc2c(sc3ccccc23)C1c1ccco1` (stereo unspecified), the inhibition is 33.4% (active).

On to `CC(C)(C)C(=O)Nc1ccc(C(=O)N/N=C/c2ccccc2OC(=O)c2ccc(Cl)cc2Cl)cc1`, for which the inhibition is 38.5% (active).

Regarding `CCn1c(SCC(=O)N/N=C/C=C/c2ccccc2[N+](=O)[O-])nnc1-c1ccccc1`, the inhibition is 5.92%.

On to `COc1ccc(C(C#N)(CC(=O)O)c2cnccn2)cc1OC` (stereo unspecified), for which the inhibition was -3.22%.

`CCc1nn(CCCC(=O)Nc2ccc(C)c(C)c2)c(=O)c2cc3occc3n12`: the inhibition was 5.14%.

With `CCN(CC)S(=O)(=O)c1cccc(-c2n[nH]c(=S)n2/N=C/c2ccc(C(=O)OC)cc2)c1`, the inhibition was 24.3%.

Consider `Cc1ccc(-n2c(C)cc(/C=N/Nc3ccc([N+](=O)[O-])cn3)c2C)c(C)c1`, for which the inhibition was 44.4% (active).

For the compound `COc1ccc(OC)c(/C=N/NC(=O)CSc2nnc(C)n2-c2ccccc2)c1`, the inhibition was 4.2%.

Regarding `Cn1c(SCC(=O)N/N=C/c2ccc(O)c(O)c2)nc2ccccc21`, the inhibition was -4.08%.

On to `Cc1nn(C)c(C)c1Sc1ccccc1N`, for which the inhibition is -4.87%.

Regarding `Cc1cc2nc(-c3ccc(F)cc3)c(Cc3ccsc3)n2c(C)c1Br`, the inhibition was 16.1%.

As for `COC(=O)c1ccc2nc(-c3ccc(C)cc3)c(Cc3ccc(OC)cc3C)n2c1`, the inhibition is 31.6% (active).

Turning to `NC(=O)NC(=O)CSc1nc2cc([N+](=O)[O-])ccc2n1-c1cccc(C(F)(F)F)c1`, the inhibition is 17.8%.

For the compound `COC(=O)c1ccc(C(=O)OC)c(NC(=S)N2CCN(c3ccc(F)cc3)CC2)c1`, the inhibition is -1.25%.

Turning to `O=C(Nc1ccc(S(=O)(=O)Nc2nccs2)cc1)c1cc(=O)[nH]c2ccccc12`, the inhibition was -0.912%.

With `CCN(CC)c1ccc(C(=O)NNC(=O)CCc2nc3ccccc3c(=O)[nH]2)cc1`, the inhibition is -1.03%.

Consider `O=C(C[C@H]1C/C=C\C[C@@H](NC(=O)OCC2c3ccccc3-c3ccccc32)C(=O)O[C@@H](c2ccccc2)CNC1=O)N[C@H](CO)Cc1ccccc1`, for which the inhibition was 10.3%.

As to `CCOC(=O)c1sc(=NC(=O)c2ccc(Br)cc2)n(C)c1C`, the inhibition was -0.0934%.

For `COc1cccc(/C=C/c2ccc3ccccc3n2)c1OC(C)=O`, the inhibition is -5.51%.

As to `COCCCn1c(=O)/c(=C/c2ccccc2OC(C)C)s/c1=C(\C#N)C(=O)Nc1ccc(C(=O)O)cc1`, the inhibition was 32% (active).

`O=C(O)CCC(=O)NCc1ccc(C(=O)O)cc1`: the inhibition was -1.86%.

On to `O=C(O)CCCC(=O)N1N=C(c2ccco2)CC1c1ccco1` (stereo unspecified), for which the inhibition is 2.35%.

As for `Cc1cccc(C)c1NC(=O)C1(C)c2cccc[n+]2CC(=O)N1Cc1cccs1` (stereo unspecified), the inhibition was 6.36%.

Take `O=C(CSc1nc(C2CC2)nc2ccccc12)Nc1cccc(O)c1`: the inhibition was 4.64%.
